Source: PubChem BioAssay AID1220 (Sanford-Burnham Center for Chemical Genomics, 2008)
Among all 190,000 compounds or so, about 1,300 (0.68%) were called active. Only a selection was taken, and actives are over-represented in it overall. Unmarked numbers belong to inactive results. No stated cut-off is given here; in the data, active means inhibition above about 50%; inactive means the rest.

These molecules were tested against Mannose-6-phosphate isomerase (Homo sapiens) (UniProt P34949) (assay: human PMI inhibitors, high substrate, primary screen, biochemical, fluorescence intensity, high mannose 6-phosphate (AID 1220)). Details: recombinant PMI enzyme, coupled fluorescence intensity; at 20 µM; active compounds read high.
Mannose-6-phosphate isomerase (Homo sapiens), sequence (P34949 whole entry, looked up): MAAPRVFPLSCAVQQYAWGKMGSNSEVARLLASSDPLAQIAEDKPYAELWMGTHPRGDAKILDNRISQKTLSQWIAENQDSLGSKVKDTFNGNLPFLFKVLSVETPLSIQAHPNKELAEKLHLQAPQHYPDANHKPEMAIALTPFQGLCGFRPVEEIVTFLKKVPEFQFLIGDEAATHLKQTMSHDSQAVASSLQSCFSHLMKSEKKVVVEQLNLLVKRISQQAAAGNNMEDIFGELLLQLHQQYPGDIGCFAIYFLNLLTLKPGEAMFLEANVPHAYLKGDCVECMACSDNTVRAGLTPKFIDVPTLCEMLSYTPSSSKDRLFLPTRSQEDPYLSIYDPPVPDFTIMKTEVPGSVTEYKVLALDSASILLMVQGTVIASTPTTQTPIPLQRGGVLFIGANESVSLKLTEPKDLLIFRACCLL

Compared with `Cc1nn(C)c(C)c1NC(=O)CC12CC3CC(CC(C3)C1)C2`, `CN(C(=O)c1c(Br)cnn1C)C12CC3CC(CC(C3)C1)C2` is lower in inhibition: -1.3% for the first, -2.3% for the second.

Compared with `COc1cc(C)nc(N2CCC(C(=O)NC3CCCCC3)CC2)n1`, `OC(COC1CCCCC1)CN1CCN(c2ccccc2)CC1` (stereo not given) is higher in inhibition: 3.7% for the first, 10.6% for the second.

Going from `CC(=O)c1cccc(NC(=O)CCS(=O)(=O)c2cccc3nsnc23)c1` to `O=C(O)c1cccc(NS(=O)(=O)c2ccc3nnn(O)c3c2)c1`, the inhibition rises from -33.5% to 11.9%.

Compared with `CC(C)(C)NCCCCOc1ccc(F)cc1`, `CCOc1ccc(OCCCCNCCN)cc1` is lower in inhibition: 4.1% for the first, -2.4% for the second.

Going from `O=P(CO)(Cc1ccccc1)Cc1ccccc1` to `O=C(O)C/C=C(\NC(=O)OCc1ccccc1)C(=O)OCc1ccccc1`, the inhibition falls from 5% to -163%.

Going from `Cc1ccccc1-n1c(SC/C(O)=C(\C#N)c2nc3ccccc3[nH]2)nnc1-c1ccncc1` to `Cn1cnnc1SC/C(O)=C(\C#N)c1nc2ccccc2[nH]1`, the inhibition falls from 20.6% to 0.7%.

Going from `CCOc1cc(/C=N/NC(=O)COc2ccc(Cl)cc2)ccc1OS(=O)(=O)c1ccccc1` to `CCn1c(=O)c(C(=O)NNS(=O)(=O)c2ccc(Cl)cc2)c(O)c2ccccc21`, the inhibition rises from -94.4% to -7.4%.

Going from `COc1ccccc1C(=O)Nc1cc2cc(Cl)ccc2oc1=O` to `N/C(=N\OC(=O)c1cc(Cl)ccc1Cl)c1ccccn1`, the inhibition falls from -8% to -10.6%.

First: COC(=O)[C@@H](N)Cc1ccc(O)cc1
Second: COC(=O)C(N)Cc1ccc(O)cc1 (stereo not given)
The inhibition of the first is higher: 6.4% for the first, -2.8% for the second.

First: COc1cc2c(cc1OC)CN(C(=O)CSc1nnc(C)s1)CC2
Second: Cc1cc(C)n(CCN(C)c2nc3nonc3nc2NC2CC2)n1
The inhibition of the first is lower: -13.4% for the first, 14.8% for the second.

First: N#CC1=C2SCN(c3ccccc3)CN2C(=O)CC1c1ccccc1Cl (stereo not given)
Second: N#CC1=C2SCN(c3ccccc3)CN2C(=O)CC1c1cccs1 (stereo not given)
The inhibition of the first is lower: -41% for the first, -2% for the second.

First: CCc1ccccc1N1CSC2=C(C#N)C(c3ccccc3F)CC(=O)N2C1 (stereo not given)
Second: CCc1ccc(N2CSC3=C(C#N)C(c4cccs4)CC(=O)N3C2)cc1 (stereo not given)
The inhibition of the first is higher: -5.1% for the first, -68.6% for the second.

Compared with `O=C(COC(=O)c1cccnc1)Nc1ccc2c(c1)OCO2`, `CCC(=O)Nc1cccc(NC(=O)COc2ccc(OC)cc2)c1` is lower in inhibition: 17.6% for the first, 6.7% for the second.

Compared with `Cc1cc(C)c(C(=O)Nc2ccc(S(=O)(=O)Nc3onc(C)c3C)cc2)c(C)c1`, `Cc1ccc([N+](=O)[O-])cc1S(=O)(=O)NCCc1c(C)[nH]c2c(C)cccc12` is lower in inhibition: 7.8% for the first, -3% for the second.

Going from `CCN(CC)C(=O)c1ccc2c(c1[N+](=O)[O-])C(=O)c1ccccc1C2=O` to `CN(C)C(=O)c1ccc2c(c1[N+](=O)[O-])C(=O)c1ccccc1C2=O`, the inhibition falls from 29.5% to -16.2%.

First: CCCNC(=O)NCCc1c(C)[nH]c2ccccc12
Second: CCCCn1c(NCc2ccccc2NS(=O)(=O)c2ccc(C)cc2)nc2ccccc21
The inhibition of the first is lower: 0.4% for the first, 15.2% for the second.

Compared with `Cc1ccc(S(=O)(=O)c2c(N)n(NC(=O)c3ccco3)c3nc4ccccc4nc23)cc1`, `Cc1ccc(S(=O)(=O)c2c(N)n(Cc3ccco3)c3nc4ccccc4nc23)cc1` is higher in inhibition: -41.3% for the first, -3.1% for the second.

First: Cc1ccc(S(=O)(=O)c2c(N)n(CCC(C)C)c3nc4ccccc4nc23)cc1
Second: Cc1ccc(-n2c(N)c(S(=O)(=O)c3ccccc3)c3nc4ccccc4nc32)cc1
The inhibition of the first is higher: 1.8% for the first, 0.2% for the second.

Going from `CC(=O)Nc1c(S(=O)(=O)c2ccccc2)c2nc3ccccc3nc2n1Cc1ccccc1` to `C=CCn1c(NC(=O)c2ccco2)c(S(=O)(=O)c2ccccc2)c2nc3ccccc3nc21`, the inhibition rises from 7.9% to 34.3%.

In the case of `CCCCn1c(NC(=O)c2ccc(Br)o2)c(S(=O)(=O)c2ccccc2)c2nc3ccccc3nc21`, the inhibition is reported as 5.9%.

In the case of `CCOc1ccc(OCCCCNC(C)(C)C)cc1`, the inhibition is reported as 58.8% (active).
With `Cc1cc(C)n2c(SC/C(O)=C(\C#N)c3nc4ccccc4[nH]3)nnc2n1` the inhibition was 53.4% (active).
In the case of `NC(CO)C(=O)NNCc1ccc(O)c(O)c1O` (stereo not given), the inhibition is reported as 60.4% (active).
For `N#CC1=C2SCN(Cc3ccccc3)CN2C(=O)CC1c1cccs1` (stereo not given), the inhibition was 67.2% (active).
`N#CC1=C2SCN(Cc3ccccc3)CN2C(=O)CC1c1ccccc1F` (stereo not given) was tested, and the inhibition was 52.1% (active).
`Cc1[nH]c2ccccc2c1CCNC(=O)c1ccc2c(c1[N+](=O)[O-])C(=O)c1ccccc1C2=O` was tested, and the inhibition was 53.9% (active).
For `Cc1[nH]c2c(C)cccc2c1CCNC(=O)c1ccc2c(c1[N+](=O)[O-])C(=O)c1ccccc1C2=O`, the inhibition was 55.5% (active).
For `C=CCn1c(NS(=O)(=O)c2ccccc2)c(S(=O)(=O)c2ccc(C)cc2)c2nc3ccccc3nc21`, the inhibition was 52.4% (active).
For `CCCCCn1c(NC(=O)c2ccco2)c(S(=O)(=O)c2ccc(C)cc2)c2nc3ccccc3nc21`, the inhibition was 50.2% (active).
`CCCCn1c(NS(=O)(=O)c2ccc(C)cc2)c(S(=O)(=O)c2ccccc2)c2nc3ccccc3nc21` was tested, and the inhibition was 54.9% (active).
`C=CCn1c(NC(=O)c2ccc(Br)o2)c(S(=O)(=O)c2ccccc2)c2nc3ccccc3nc21` was tested, and the inhibition was 50.8% (active).
